Among all 5,500 compounds or so, about 2,000 (36%) were called active. Not shown: some 18% with an inconclusive outcome. Rule as the data show it: active = normalized growth mostly below about 0.91 (no sharp cut-off); inconclusive = no clear call, values can overlap the other calls; inactive = mostly above about 0.92. This is one part of the list.
Test: chemical genetic growth profiling, strain panel (AID 1159580);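 also: tested at 20 µM; growth read once vehicle control cultures reached saturation at 30 °C; 1 = growth at the plate median or of vehicle wells; lower values mean less growth of the strain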
Conditions: growth OD

Measured: normalized growth

N[C@@H](Cc1ccc(N(CCCl)CCCl)cc1)C(=O)O
inactive: S. cerevisiae deletion strains, locus YJR075W, strain HOC1, active compounds read low 0.986 | S. cerevisiae deletion strains, locus YKL009W, strain mrt4, active compounds read low 0.961 | S. cerevisiae deletion strains, locus YKL068W, active compounds read low 0.971 | S. cerevisiae deletion strains, locus YKL085W, strain MDH1 (second series), active compounds read low 0.991 | S. cerevisiae deletion strains, locus YKL085W, strain MDH1, active compounds read low 0.991 | S. cerevisiae deletion strains, locus YKL160W, strain elf1, active compounds read low 0.968 | S. cerevisiae deletion strains, locus YKL190W, strain CNB1, active compounds read low 0.98 | S. cerevisiae deletion strains, locus YKR001C, strain vps1, active compounds read low 0.961 | S. cerevisiae deletion strains, locus YKR026C, strain gcn3, active compounds read low 0.979 | S. cerevisiae deletion strains, locus YKR091W, strain srl3, active compounds read low 0.975 | S. cerevisiae deletion strains, locus YLL001W, strain dnm1, active compounds read low 0.929 | S. cerevisiae deletion strains, locus YLL026W, active compounds read low 0.989 | S. cerevisiae deletion strains, locus YLL041C, strain sdh2, active compounds read low 0.982 | S. cerevisiae deletion strains, locus YLR027C, strain aat2, active compounds read low 0.995 | S. cerevisiae deletion strains, locus YLR039C, strain RIC1, active compounds read low 0.96 | S. cerevisiae deletion strains, locus YLR058C, strain SHM2, active compounds read low 0.968 | S. cerevisiae deletion strains, locus YLR102C, strain apc9, active compounds read low 0.981 | S. cerevisiae deletion strains, locus YLR113W, strain HOG1, active compounds read low 1.03 | S. cerevisiae deletion strains, locus YLR221C, strain rsa3, active compounds read low 0.958 | S. cerevisiae deletion strains, locus YLR258W, strain gsy2, active compounds read low 0.983 | S. cerevisiae deletion strains, locus YLR262C, strain YPT6 (second series), active compounds read low 0.979 | S. cerevisiae deletion strains, locus YLR262C, strain YPT6, active compounds read low 0.898 | S. cerevisiae deletion strains, locus YLR268W, strain sec22, active compounds read low 0.967 | S. cerevisiae deletion strains, locus YLR320W, strain mms22, active compounds read low 0.97 | S. cerevisiae deletion strains, locus YLR330W, strain CHS5, active compounds read low 0.986 | S. cerevisiae deletion strains, locus YLR342W, strain FKS1 (second series), active compounds read low 0.983 | S. cerevisiae deletion strains, locus YLR342W, strain FKS1, active compounds read low 0.978 | S. cerevisiae deletion strains, locus YLR357W, strain rsc2, active compounds read low 0.954 | S. cerevisiae deletion strains, locus YLR370C, strain arc18, active compounds read low 0.978 | S. cerevisiae deletion strains, locus YLR371W, strain rom2, active compounds read low 0.978 | S. cerevisiae deletion strains, locus YLR384C, strain iki3, active compounds read low 0.985 | S. cerevisiae deletion strains, locus YLR418C, strain cdc73, active compounds read low 0.976 | S. cerevisiae deletion strains, locus YML016C, strain PPZ1, active compounds read low 0.982 | S. cerevisiae deletion strains, locus YML032C, strain rad52, active compounds read low 0.979 | S. cerevisiae deletion strains, locus YML120C, strain ndi1, active compounds read low 0.952 | S. cerevisiae deletion strains, locus YML124C, strain tub3, active compounds read low 0.987 | S. cerevisiae deletion strains, locus YMR058W, strain fet3, active compounds read low 0.983 | S. cerevisiae deletion strains, locus YMR078C, strain ctf18, active compounds read low 0.961 | S. cerevisiae deletion strains, locus YMR125W, strain sto1, active compounds read low 0.97 | S. cerevisiae deletion strains, locus YMR129W, active compounds read low 0.981 | S. cerevisiae deletion strains, locus YMR205C, strain PFK2, active compounds read low 0.974 | S. cerevisiae deletion strains, locus YMR223W, strain ubp8, active compounds read low 0.987 | S. cerevisiae deletion strains, locus YMR231W, strain pep5, active compounds read low 0.987 | S. cerevisiae deletion strains, locus YMR263W, strain SAP30, active compounds read low 0.982 | S. cerevisiae deletion strains, locus YMR307W, strain GAS1, active compounds read low 0.915 | S. cerevisiae deletion strains, locus YNL067W, strain RPL9B, active compounds read low 0.984 | S. cerevisiae deletion strains, locus YNL071W, strain lat1, active compounds read low 0.932 | S. cerevisiae deletion strains, locus YNL128W, strain TEP1, active compounds read low 0.982 | S. cerevisiae deletion strains, locus YNL153C, strain GIM3, active compounds read low 0.976 | S. cerevisiae deletion strains, locus YNL183C, strain NPR1, active compounds read low 0.966 | S. cerevisiae deletion strains, locus YNL209W, strain ssb2, active compounds read low 0.983 | S. cerevisiae deletion strains, locus YNL233W, strain BNI4, active compounds read low 0.994 | S. cerevisiae deletion strains, locus YNL248C, strain rpa49, active compounds read low 0.978 | S. cerevisiae deletion strains, locus YNL250W, strain rad50, active compounds read low 0.969 | S. cerevisiae deletion strains, locus YNL271C, strain bni1, active compounds read low 0.979 | S. cerevisiae deletion strains, locus YNL298W, strain CLA4, active compounds read low 0.979 | S. cerevisiae deletion strains, locus YNL307C, strain MCK1, active compounds read low 0.985 | S. cerevisiae deletion strains, locus YNL322C, strain KRE1 (second series), active compounds read low 0.989 | S. cerevisiae deletion strains, locus YNL322C, strain KRE1, active compounds read low 0.982 | S. cerevisiae deletion strains, locus YNR049C, strain mso1, active compounds read low 0.977 | S. cerevisiae deletion strains, locus YNR052C, strain pop2, active compounds read low 0.974 | S. cerevisiae deletion strains, locus YOL006C, strain TOP1, active compounds read low 0.954 | S. cerevisiae deletion strains, locus YOL012C, strain htz1 0.837 | S. cerevisiae deletion strains, locus YOL147C, strain pex11, active compounds read low 0.986 | S. cerevisiae deletion strains, locus YOR001W, strain rrp6, active compounds read low 0.988 | S. cerevisiae deletion strains, locus YOR061W, strain CKA2, active compounds read low 0.962 | S. cerevisiae deletion strains, locus YOR069W, strain VPS5, active compounds read low 0.998 | S. cerevisiae deletion strains, locus YOR070C, strain gyp1, active compounds read low 0.979 | S. cerevisiae deletion strains, locus YOR080W, strain dia2, active compounds read low 0.995 | S. cerevisiae deletion strains, locus YOR083W, strain WHI5, active compounds read low 0.963 | S. cerevisiae deletion strains, locus YOR106W, strain vam3, active compounds read low 0.996 | S. cerevisiae deletion strains, locus YOR136W, strain idh2, active compounds read low 0.989 | S. cerevisiae deletion strains, locus YOR144C, strain elg1, active compounds read low 0.99 | S. cerevisiae deletion strains, locus YOR184W, strain ser1, active compounds read low 0.96 | S. cerevisiae deletion strains, locus YOR231W, strain MKK1, active compounds read low 1.01 | S. cerevisiae deletion strains, locus YOR265W, strain rbl2, active compounds read low 0.989 | S. cerevisiae deletion strains, locus YOR270C, strain vph1, active compounds read low 0.981 | S. cerevisiae deletion strains, locus YOR290C, strain snf2, active compounds read low 0.909 | S. cerevisiae deletion strains, locus YOR316C, strain cot1, active compounds read low 0.97 | S. cerevisiae deletion strains, locus YPL051W, strain arl3, active compounds read low 0.974 | S. cerevisiae deletion strains, locus YPL055C, strain LGE1, active compounds read low 0.963 | S. cerevisiae deletion strains, locus YPL078C, strain atp4, active compounds read low 0.974 | S. cerevisiae deletion strains, locus YPL106C, strain sse1, active compounds read low 0.976 | S. cerevisiae deletion strains, locus YPL240C, strain hsp82, active compounds read low 0.989 | S. cerevisiae deletion strains, locus YPL241C, strain CIN2, active compounds read low 1.04 | S. cerevisiae deletion strains, locus YPL256C, strain CLN2, active compounds read low 1.02 | S. cerevisiae deletion strains, locus YPR119W, strain clb2, active compounds read low 0.991 | S. cerevisiae deletion strains, locus YPR141C, strain kar3, active compounds read low 0.961 | S. cerevisiae deletion strains, locus YPR163C, strain tif3, active compounds read low 0.984 | S. cerevisiae deletion strains, locus YPR167C, strain met16, active compounds read low 0.972 | S. cerevisiae deletion strains, strain wtn01, active compounds read low 0.982 | S. cerevisiae strains, strain wild type, active compounds read low 0.983
